A short description of assay [1]: qHTS to identify inhibitors of the type 1 interferon - major histocompatibility complex class I in skeletal muscle: primary screen against the NCATS Mechanism Interrogation Plate v5.0 (MIPE) Libary (AID 1347411).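 Also: plate controls were vehicle for no effect and reference inhibitor for full effect; nearly all actives have a fitted effect of over 65% in size.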 The procedure, abridged: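 Cells were genome-edited human myoblasts carrying a HiBit tag on endogenous HLA-B. They were treated with IFN-beta (4.0 ng/ml) and titrated compounds (top 46 uM) for 24 hrs before lytic HiBiT detection.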

For assay [2], the target named is Calcium and integrin-binding protein 1 (Homo sapiens) (UniProt Q99828). The experiment in a line: Primary qHTS for Identification of Calcium Integrin Binding Protein 1 (CIB1) Competitor (AID 1508620). Also: potency is read from the fitted curve at half-maximal effect.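 As to activity change, negative = inhibition: GST tagged CIB1 binding a fluorescein labelled alphaIIb integrin peptide tracer; top concentration of the series differs between compounds; % is scaled to controls: 0 for no effect and ±100 for the full control effect.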 The gist of the method: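 Fluorescence polarization competition: CIB1-GST (1 uM final) preincubated with compound 15 min at room temperature, then FITC-labeled alphaIIb peptide (100 nM final) added for another 15 min. Polarization read at Ex 480/Em 540.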
Calcium and integrin-binding protein 1 (Homo sapiens), sequence (Q99828 whole entry, looked up): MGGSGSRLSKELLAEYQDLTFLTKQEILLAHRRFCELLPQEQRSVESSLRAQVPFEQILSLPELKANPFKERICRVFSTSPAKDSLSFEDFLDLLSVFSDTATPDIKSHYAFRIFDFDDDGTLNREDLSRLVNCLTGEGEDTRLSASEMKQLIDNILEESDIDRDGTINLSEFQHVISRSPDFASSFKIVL

Assay [3] has as its target Cytochrome P450 2D6 (Homo sapiens) (UniProt P10635). The experiment in a line: Cytochrome P450 family 2 subfamily D member 6 (CYP2D6) small molecule antagonists: luciferase biochemical (cell-free) qHTS assay (AID 1645840; active = well fitted curve in the direction sought with a large enough effect in the repeat runs; an effect the other way counts as inactive or inconclusive; also: nearly all actives have a fitted effect of over 55% in size; also: potency is read from the fitted curve at half-maximal effect; as to activity change, negative = inhibition: % is scaled to controls: 0 for no effect and ±100 for the full control effect). The gist of the method: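 P450-Glo luminescent screen: recombinant CYP2D6 enzyme–proluciferin substrate mix preincubated with compound 10 min at room temperature, then NADPH regeneration added for 1 h at room temperature. Detection reagent added for 20 min; luciferin light read as relative luminescence units.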
For orientation: Quantitative high-throughput screening tests each substance at several concentrations.

The nature of assay [4]: Primary qHTS for inhibitors of nuclear receptor binding SET domain protein 2 (NSD2) in an isogenic RCH-ACV NSD2 p.E1099K mutant (9B) (AID 1645876). Also: nearly all actives have a fitted effect of over 70% in size.
Assay [5] is described as follows: Primary qHTS for inhibitors of nuclear receptor binding SET domain protein 2 (NSD2) in an RCH-ACV wild type WT cells (2C) (AID 1645877). Also: nearly all actives have a fitted effect of over 70% in size. Also: potency is read from the fitted curve at half-maximal effect.
Assay [6] is described as follows: NCATS anti-infectives library activity on HEK293 viability as a counter-qHTS vs the C. elegans viability qHTS (AID 1745854).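 Also: HEK293 cells exposed to compounds for 24 hr before the viability read; % is scaled to controls: 0 for no effect and ±100 for the full control effect.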 The procedure, abridged:
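Cytotoxicity in human HEK293 cells is measured by ATP-dependent CellTiter-Glo luminescence following a 24 hr incubation with titrated library compounds at 37C. Top final concentration is 41.7 uM.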

Assay [7] has as its target Cytochrome P450 2C9 (Homo sapiens) (UniProt P11712). The experiment in a line: Cytochrome P450 family 2 subfamily C member 9 (CYP2C9) small molecule antagonists: luciferase biochemical (cell-free) qHTS assay (AID 1645842; active = well fitted curve in the direction sought with a large enough effect in the repeat runs; an effect the other way counts as inactive or inconclusive; also: nearly all actives have a fitted effect of over 55% in size; also: potency is read from the fitted curve at half-maximal effect; as to activity change, negative = inhibition: % is scaled to controls: 0 for no effect and ±100 for the full control effect). The gist of the method:
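Luminescence, after 20 min with luciferin detection reagent, reflected CYP2C9 turnover during a 1 h NADPH-driven reaction at 37C. Enzyme-substrate mix contained 0.4% bovine serum albumin and was preincubated with compound 10 min at room temperature.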

Assay [8] has as its target N-terminal Xaa-Pro-Lys N-methyltransferase 1 (Homo sapiens) (UniProt Q9BV86). The experiment in a line: Confirmatory qHTS for Inhibitors of N-terminal methyltransferase 1 (NTMT1): MTaseGlo Assay (AID 1645874). Also: potency is read from the fitted curve at half-maximal effect; nearly all actives have a fitted effect of over 65% in size. The procedure, abridged: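 Compounds are incubated with 125 nM NTMT1 and 100 uM SAM for 15 min before the SPKRIA peptide (1 uM) starts a 30 min room-temperature methylation. SAH is measured by coupled luciferase luminescence and curves fitted to a Hill equation.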

In assay [9] the target is Catechol O-methyltransferase (Homo sapiens) (UniProt P21964). The experiment in a line: Confirmatory Screen for Target Class Profiling of Small Molecule Inhibitors of Methyltransferases (AID 1745852; calls by dose curve; also: potency is read from the fitted curve at half-maximal effect). The settings on record: MTase-Glo luminescence, SAH detection, recombinant enzyme; measured here: COMT max response; stronger effect = lower value.
Catechol O-methyltransferase (Homo sapiens), sequence (P21964 whole entry, looked up): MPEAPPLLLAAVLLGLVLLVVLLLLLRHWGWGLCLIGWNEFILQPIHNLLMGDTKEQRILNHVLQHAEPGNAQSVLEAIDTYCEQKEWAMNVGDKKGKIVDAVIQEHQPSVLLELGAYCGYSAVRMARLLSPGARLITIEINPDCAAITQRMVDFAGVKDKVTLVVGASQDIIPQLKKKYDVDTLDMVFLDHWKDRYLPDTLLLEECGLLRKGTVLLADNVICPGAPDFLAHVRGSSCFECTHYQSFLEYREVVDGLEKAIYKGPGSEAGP
The target of assay [10] is Guanidinoacetate N-methyltransferase (Homo sapiens) (UniProt Q14353). The description is as above. The settings on record: MTase-Glo luminescence, SAH detection, recombinant enzyme; activity change, negative = inhibition: at 57.3 µM (top of the series) unless noted.
The target of assay [11] is Nicotinamide N-methyltransferase (Homo sapiens) (UniProt P40261). Described as above. The settings on record: MTase-Glo luminescence, SAH detection, recombinant enzyme; measured here: NNMT max response; stronger effect = lower value.
Nicotinamide N-methyltransferase (Homo sapiens), sequence (P40261 whole entry, looked up): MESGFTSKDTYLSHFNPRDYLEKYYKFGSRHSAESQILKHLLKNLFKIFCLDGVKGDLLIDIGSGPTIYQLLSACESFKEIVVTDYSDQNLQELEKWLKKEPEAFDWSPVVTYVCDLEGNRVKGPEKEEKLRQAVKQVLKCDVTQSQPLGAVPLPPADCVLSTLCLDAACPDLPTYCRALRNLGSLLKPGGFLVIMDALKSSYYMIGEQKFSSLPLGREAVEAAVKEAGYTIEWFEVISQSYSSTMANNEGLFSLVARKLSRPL
In assay [12] the target is Phenylethanolamine N-methyltransferase (Homo sapiens) (UniProt P11086). Described as above. Particulars: MTase-Glo luminescence, SAH detection, recombinant enzyme; measured here: PNMT max response; stronger effect = lower value.
Phenylethanolamine N-methyltransferase (Homo sapiens), sequence (P11086 whole entry, looked up): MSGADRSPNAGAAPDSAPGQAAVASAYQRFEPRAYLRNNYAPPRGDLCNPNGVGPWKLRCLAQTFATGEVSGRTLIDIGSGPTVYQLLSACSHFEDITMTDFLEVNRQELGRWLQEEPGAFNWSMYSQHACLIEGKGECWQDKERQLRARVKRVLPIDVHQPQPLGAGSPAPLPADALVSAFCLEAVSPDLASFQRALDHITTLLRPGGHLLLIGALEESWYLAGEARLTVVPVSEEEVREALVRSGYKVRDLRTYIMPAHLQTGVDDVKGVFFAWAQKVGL
For assay [13], the target named is Calcium and integrin-binding protein 1 (Homo sapiens) (UniProt Q99828). The experiment in a line: Confirmatory qHTS for Identification of Calcium Integrin Binding Protein 1 (CIB1) Competitor (AID 1508617). Also: potency is read from the fitted curve at half-maximal effect; nearly all actives have a fitted effect of over 65% in size. The settings on record: CIB1 binding competition assay, biochemical qHTS. The gist of the method:
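Binding competition between test compounds and fluorescent alphaIIb peptide for 1 uM CIB1-GST is monitored by FP at 480/540 nm. Final compound range is up to 114 uM; unlabeled peptide serves as reference competitor.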

Values joined by “and” are separate entries in the source; they are usually repeats but may differ in a detail not shown here. Identical values can stand only once. Results filed as inconclusive are left out. Some compounds were tested as several samples or in several runs, with calls that do not always agree. Active and inactive are the calls of the source. Unless noted, calls follow the shape of the dose curve; as a rule, active = well fitted curve in the direction sought with a large enough effect; inconclusive = small, poorly fitted or top-dose-only effect, or another doubt; inactive = no such curve, though single readings can be large; an effect the other way counts as inactive or inconclusive.

Cytochrome P450 2D6 (Homo sapiens), sequence (P10635 whole entry, looked up): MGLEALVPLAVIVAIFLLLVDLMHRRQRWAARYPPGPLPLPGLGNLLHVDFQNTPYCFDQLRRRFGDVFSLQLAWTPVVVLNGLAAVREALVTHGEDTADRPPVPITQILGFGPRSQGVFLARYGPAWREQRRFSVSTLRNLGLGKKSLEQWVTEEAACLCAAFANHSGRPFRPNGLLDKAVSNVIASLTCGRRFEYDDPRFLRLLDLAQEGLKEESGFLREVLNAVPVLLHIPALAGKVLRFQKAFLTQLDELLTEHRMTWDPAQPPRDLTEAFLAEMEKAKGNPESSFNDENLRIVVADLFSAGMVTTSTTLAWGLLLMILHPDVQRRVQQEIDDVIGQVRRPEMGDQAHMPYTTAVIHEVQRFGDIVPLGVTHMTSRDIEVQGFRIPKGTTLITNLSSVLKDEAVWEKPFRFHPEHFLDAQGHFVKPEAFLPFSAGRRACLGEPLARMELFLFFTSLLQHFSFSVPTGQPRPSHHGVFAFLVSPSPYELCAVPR
Cytochrome P450 2C9 (Homo sapiens), sequence (P11712 whole entry, looked up): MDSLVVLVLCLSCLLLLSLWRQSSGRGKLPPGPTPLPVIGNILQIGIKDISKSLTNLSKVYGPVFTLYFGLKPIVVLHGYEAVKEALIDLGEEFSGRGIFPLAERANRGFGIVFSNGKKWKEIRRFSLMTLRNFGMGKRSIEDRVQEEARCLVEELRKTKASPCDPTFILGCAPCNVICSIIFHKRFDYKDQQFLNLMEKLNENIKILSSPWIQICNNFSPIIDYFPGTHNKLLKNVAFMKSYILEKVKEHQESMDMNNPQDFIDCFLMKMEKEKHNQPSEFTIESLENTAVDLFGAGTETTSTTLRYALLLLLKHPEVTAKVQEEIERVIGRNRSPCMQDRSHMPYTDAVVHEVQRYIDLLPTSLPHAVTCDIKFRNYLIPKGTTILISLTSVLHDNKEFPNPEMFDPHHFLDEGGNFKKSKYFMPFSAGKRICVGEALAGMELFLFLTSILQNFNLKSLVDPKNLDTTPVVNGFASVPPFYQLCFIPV
N-terminal Xaa-Pro-Lys N-methyltransferase 1 (Homo sapiens), sequence (Q9BV86 whole entry, looked up): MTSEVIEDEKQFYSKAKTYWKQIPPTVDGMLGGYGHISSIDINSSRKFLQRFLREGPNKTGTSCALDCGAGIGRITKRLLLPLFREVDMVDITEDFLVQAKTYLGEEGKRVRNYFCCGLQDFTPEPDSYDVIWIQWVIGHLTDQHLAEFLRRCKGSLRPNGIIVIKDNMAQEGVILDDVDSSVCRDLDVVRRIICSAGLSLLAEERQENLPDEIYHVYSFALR

For `COc1cccc2c1c(O)c(C(=O)N(C)c1ccc(C(F)(F)F)cc1)c(=O)n2C`, the outcome in assay [1] and in assay [6] was “inactive” each time. For the same compound, the Potency result in assay [2], in assay [3], in assay [4] and in assay [5] was “inactive” throughout.
As for `N#Cc1cccc(-c2c[nH]c3ncnc(N4CCOCC4)c23)c1`, the outcome in assay [1] was “inactive”. In addition, the Potency result in [2] was “inactive”. The Potency in assay [7] is 2.39 µM (active); in [8], 39.8 µM (active); in assay [10], 24.1 µM (active). The activity is -74.9% in assay [9], -64.5% in assay [11] and -72.3% in assay [12].
`Cc1c(F)cc(C(=O)NC2CC2)cc1-c1ccc(C(=O)NCC(C)(C)C)cn1`: in assay [1], the outcome is “inactive”. In addition, the Potency entry in assay [2] and in assay [3] was “inactive” each time.
For the compound `C/C=C(\C)C1C(C)=CC2CCC(OS(=O)(=O)O)C(C)C2C1/C=C/C=C/C(=O)O` (configuration not stated), in assay [2], the Potency result is “inactive”.
Regarding `Cn1cc(-c2c[nH]c3ncnc(N4CCOCC4)c23)cn1`, the outcome in assay [1] is “inactive”. Moreover, the Potency result in [2] and in [4] was “inactive” throughout. In assay [5], the Potency was 23.1 µM (active).
With `C[C@@H]1O[C@@H](O[C@@H]2\C=C/C=C\C=C/C=C\C[C@H](C)OC(=O)/C=C\[C@H]3O[C@@H]3C[C@H](O)C[C@]3(O)C[C@@H](O)[C@@H](C(=O)O)[C@H](C2)O3)[C@H](O)[C@H](N)[C@@H]1O`, in [1], the outcome was “inactive”. The Potency result in assay [2], in assay [4] and in assay [5] was “inactive” throughout.
For `CC(=O)OC12CC(C)C(OC(=O)c3ccccc3)C1/C=C(/C)C(OC(=O)c1ccccc1)CC(=O)C(C)(C)/C=C/C(C)C2=O` (configuration not stated), the Potency entry in assay [2] was “inactive”.
With `Cc1c(Cc2ccc3ccccc3n2)c2cc(F)ccc2n1CC(=O)O`, the Potency in assay [13] is 50.1 µM (active); in [2] it was 44.7 µM (active). Also, the Potency entry in [3], in assay [4] and in assay [5] was “inactive” each time.
On to `C=C1C[C@@]2(O)O[C@@]3(C[C@H]2C(C)C)[C@@H](C)CC[C@@H]13`, for which, in [1], the outcome was “inactive”. Further, the Potency entry in [2], in [4] and in assay [5] was “inactive” each time.
As for `COc1cc(C)c(C(=O)OC2C(C)OC(OC3CCC(C)C4C3C=C(C)C3/C(C)=C\CC/C(C)=C/C5(C)C=C(C(=O)O)C(C)CC56OC(=O)/C(=C(\O)C34C)C6=O)C(O)C2O)c(OC)c1` (configuration not stated), the Potency entry in [2] was “inactive”.
Take `C=C(C)[C@@H]1CC[C@]2(C(=O)O)CC[C@]3(C)[C@H](CCC4[C@@]5(C)CCC(=O)C(C)(C)C5C(O)C[C@]43C)C12` (some centres not stated): in [2], the Potency entry is “inactive”.
As for `C/C(=C\C(=O)C(C)C1CCC2C3=C(CCC21C)C1(C)CCC(=O)C(C)(C)C1(O)CC3)C(C)(C)O` (configuration not stated), in [2], the Potency result is “inactive”.
As to `CCC(CC)CC1(C(=O)Nc2ccccc2SC(=O)C(C)C)CCCCC1`, the outcome in assay [1] is “inactive”. The Potency result in assay [2], in assay [3], in assay [4] and in assay [5] was “inactive” throughout. Further, the Potency in assay [7] was 1.9 µM (active).
On to `N#Cc1ccc(C2CCCc3cncn32)cc1` (configuration not stated), for which the outcome in assay [1] was “inactive”. Besides, the Potency result in [2], in assay [4] and in [5] was “inactive” in each case. Moreover, the Potency in [3] is 17.5 µM (active).
Take `C=C[C@]1(C)C[C@@H](OC(=O)CSC2C[C@H]3CC[C@@H](C2)N3C)[C@]2(C)[C@H](C)CC[C@]3(CCC(=O)[C@H]32)[C@@H](C)[C@@H]1O` (some centres not stated): the Potency entry in assay [2] was “inactive”.
For `O=C(O)CC1CCC(c2ccc(-c3ccc(Nc4ccc(C(F)(F)F)nc4)cn3)cc2)CC1` (configuration not stated), the outcome in assay [1] is “inactive”. Further, the Potency result in assay [2], in assay [7], in assay [4] and in [5] was “inactive” each time. Also, the activity in assay [9] was -2.38%; in [11], -13.8%; in assay [12] it was -3.22%. The activity change, negative = inhibition in assay [10] is 0.046%.
On to `C=CCC/C=C/C#CCCCCCCCC[C@H]1C(=O)O[C@H](C)[C@@H]1O`, for which the Potency entry in assay [2] is “inactive”.
In the case of `CCc1cccc2c3c([nH]c12)[C@@](CC)(CC(=O)O)OCC3`, the outcome in assay [1] was “inactive”. Besides, the Potency result in assay [2], in assay [4] and in [5] was “inactive” in each case.
For `CC(C)N(CCCNC(=O)Nc1ccc(C(C)(C)C)cc1)C[C@H]1O[C@@H](n2ccc3c(N)ncnc32)[C@H](O)[C@@H]1O`, in assay [1], the outcome was “inactive”. Also, the Potency result in assay [2] and in assay [4] was “inactive” each time. In assay [5], the Potency result is “inactive and 18.6 µM (active)”. Moreover, the activity was -14.9% in assay [9], -18.1% in assay [11] and -18.6% in assay [12]. The activity change, negative = inhibition in [10] was -7.92%.
Turning to `CC(=O)NC(Cc1c[nH]c2ccccc(=O)c12)C(=O)O` (configuration not stated), the Potency in assay [13] was 44.7 µM (active). Moreover, the Potency entry in assay [4] and in [5] was “inactive” each time. The activity in assay [9] is -73.7%; in assay [11], 3.04%; in assay [12], -0.114%. Moreover, the activity change, negative = inhibition in assay [10] was determined as 0%.
For the compound `CCCCOc1nc(N)c2c(n1)N(Cc1cccc(CN3CCCC3)c1)CC(=O)N2`, the outcome in [1] and in assay [6] was “inactive” in each case. Also, the Potency result in [2], in [7], in [4] and in [5] was “inactive” in each case. Further, the Potency in [3] was 3.38 µM (active).
With `CNc1nc(C)nc(N[C@H]2CCC[C@@H](C(=O)NCc3ccc(C#N)cc3C(F)(F)F)C2)n1`, the outcome in [1] was “inactive”. In addition, the Potency entry in assay [2], in [7], in [4] and in [5] was “inactive” in each case.
Take `Cc1nc(-c2cccnc2)sc1C(=O)Nc1ccccc1-c1cn2c(CN3CCOCC3)csc2n1`: the outcome in assay [1] is “inactive”. Further, the Potency result in [2], in [4] and in [5] was “inactive” each time.
For `CC1(C)CC[C@]2(C(=O)O)CC[C@]3(C)C(=CCC4[C@@]5(C)C[C@@H](O)[C@H](O)[C@@](C)(CO)C5[C@H](O)C[C@]43C)[C@@H]2C1` (some centres not stated), the Potency entry in assay [2] is “inactive”.

The values above are taken from PubChem BioAssay (NCATS).
